# Screens from PubChem BioAssay.
# IL1B secr inh: inflammasome signaling inhibition, IL-1 beta readout; THP-1 LPS/ATP IL-1B secretion, AlphaLISA, 16 h; hits give low values; AID 743279; 360,000 compounds, 4.7% hits; activity change, % at 57.5 µM; in the data active = activity change below about -50%; inconclusive = mostly about -30% to -49%
#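 Secreted IL-1B measured by AlphaLISA bead assay after 16 h compound exposure of THP-1 cells; compounds (final up to 57.5 uM) added 1 h before LPS (250 ng/mL) and ATP (1.25 mM) stimulation; lower signal means less secretion.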
# TDP1 cell noCPT: qHTS for Inhibitors of human tyrosyl-DNA phosphodiesterase 1 (TDP1): qHTS in cells in absence of CPT; Potency, µM (titrated, usually from 46.2 µM), most hits filed as inhibitors; DT40 Tdp1-/- hTDP1 cells, no CPT, ATP luminescence, 48 h; 420,000 compounds, 15% hits; note: nearly all actives have a fitted effect of over 55% in size
#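 Compound effects on proliferation are scored in DT40 Tdp1-/-;hTDP1 cells in the absence of CPT. ATP levels (CellTiter-Glo luminescence) are recorded after a ≥48 hr, 37 °C incubation.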
# HT1080 IDH1KD tx: HT-1080 IDH1 knockdown cell toxicity (counter line) | HT-1080 IDH1 knockdown viability, ATP luminescence, 48 h | Potency, µM (top dose mostly 46.1 µM), actives largely listed as cytotoxic | 360,000 compounds, 2% hits
#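 In this qHTS, HT-1080 cells depleted of IDH1 are exposed for 48 h at 37 °C to compound titrations. Toxicity is scored from CellTiter-Glo luminescence, with DMSO as full viability and medium alone as none.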
# HT1080NT lethal: kills 2HG-producing HT-1080-NT fibrosarcoma cells | Potency, µM (doses to about 46.1 µM), actives largely listed as cytotoxic | 360,000 compounds, 1.6% hits | AID 686970 | HT-1080-NT fibrosarcoma viability, CellTiter-Glo ATP luminescence, 48 h;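 note: NT is the 2HG producing partner of a matched IDH1 knockdown line; nearly all actives have a fitted effect of over 55% in size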
#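 Compounds were tested in concentration-response format on HT-1080-NT cells for 48 hours at 37 degrees C. Cell viability came from CellTiter-Glo luminescence; curves were classified by r2, response magnitude and activity.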
# TDP1 cell CPT: growth inhibition of DT40 Tdp1-/-;hTDP1 cells with camptothecin (screen for TDP1 inhibitors) | chicken DT40 Tdp1-/-;hTDP1 cells + 20 nM CPT, ATP luminescence, 48 h | Potency, µM (series often up to 46.2 µM), actives largely listed as inhibitors | 420,000 compounds, 12% hits; note: nearly all actives have a fitted effect of over 55% in size
#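 Chicken DT40 Tdp1-/- cells complemented with human TDP1, 400 cells/well, exposed to compounds plus 20 nM camptothecin for at least 48 h at 37 C; viability read as ATP content by CellTiter-Glo luminescence.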
# Numbers stand for hits; – = inactive; ? = inconclusive; · = not tested or not shown; [ ] = dose if it differs, or a comment. Most compounds without a hit are left out; they make up all but 19% or so of the library. Unless noted, calls come from the whole dose curve; as a rule, active = well fitted curve in the direction sought with a large enough effect; inconclusive = small, poorly fitted or top-dose-only effect, or another doubt; inactive = no such curve, though single readings can be large; an effect the other way counts as inactive or inconclusive.
SMILES,IL1B secr inh,TDP1 cell noCPT,HT1080 IDH1KD tx,HT1080NT lethal,TDP1 cell CPT
Cc1ccccc1NC(=O)Nc1nc(C2CCC(=O)N2)cs1 (configuration not stated),–,–,–,–,?
O=c1c2cn[nH]c2nc(SCc2cc(=O)n3cc(Br)ccc3n2)n1-c1ccc(Br)cc1,-51,?,?,–,?
O=C(CCc1cn(Cc2ccc(F)cc2)c2ccccc12)NCCc1ccc(Cl)cc1,·,18µM,·,·,?
CCCc1[nH]nc2c1C(c1ccc(O)c(OC)c1)C(C#N)=C(N)O2 (configuration not stated),-67,–,–,–,–
Cc1ccc2c(=O)cc(C(=O)Nc3ccc(S(=O)(=O)N4CCC(C)CC4)cc3)oc2c1C,·,–,·,·,–
N#C/C(=C\c1ccc[nH]1)C(=O)NC1CC1,–,–,?,–,–
CC(C)CNC(=O)[C@H](Cc1ccccc1)NC(=O)c1cccs1,–,–,–,–,–
O=C(Oc1ccc(Nc2ncnc3ccccc23)cc1)c1cccnc1,–,?,–,–,–
Cc1cc(N2CCN(C)CC2)nc2ccc(NC(=O)CCC(=O)N3CCN(c4ccc([N+](=O)[O-])cc4)CC3)cc12,–,18µM,16µM,21µM,26µM
CCCNC(=O)C(=O)Nc1ccc2c(c1)N(S(=O)(=O)c1cccs1)CCC2,–,23µM,?,?,15µM
O=C(NCCc1c[nH]c2ccccc12)c1cc([N+](=O)[O-])cc([N+](=O)[O-])c1,–,–,–,–,?
Cn1c(=O)[nH]c(=O)c2c1nc(CN1CCN(Cc3ccccc3)CC1)n2CC(N)=O,–,–,–,–,–
Cc1cc(C(=O)CSc2n[nH]c(N)n2)c(C)n1-c1ccc(F)cc1,–,?,–,?,20.6µM
COc1ccc(OC)c(Nc2c3c(nc4ccccc24)CCC3)c1,-75,0.58µM,0.58µM,0.65µM,0.73µM
O=C(CN1CCN(c2ccccc2F)CC1)Nc1ccccc1F,–,–,–,–,?
COc1ccc(C(=O)OCC(=O)NC2CC2)cc1OC,–,–,–,–,–
CCOC(=O)c1[nH]c(C)c(C(=O)OCC(=O)NCc2ccc(Cl)cc2)c1C,–,–,–,–,–
CCC(OC(=O)c1ccco1)C(=O)NC1CCCC1 (configuration not stated),–,–,–,–,–
O=c1c2ccccc2nc(SCc2ccncc2)n1CC1CCCO1 (configuration not stated),–,?,–,–,–
Cc1ccc2cc3c(NC(=O)c4cccnc4)nn(C)c3nc2c1,–,13µM,–[9.24 µM],–,–
CC(Oc1ccccc1F)C(=O)NC1CCS(=O)(=O)C1 (configuration not stated),–,?,–,–,–
CCN1CCN(c2ccc(S(=O)(=O)N3CCOCC3)cc2NC(=O)c2ccc(F)cc2Cl)CC1,–,?,–,–,?
CC1CCN(c2c(NCC3CCC(C(=O)NCCCc4ccccc4)CC3)c(=O)c2=O)CC1 (configuration not stated),–,–,–,–,–
COc1ccc(C(=O)CCC(=O)N2CCN(c3cc(C)ccc3C)CC2)cc1,?,?,–,–,16µM
Cc1cc(C)n(-c2ccc(-n3ccnc3)nn2)n1,–,–,–,–,–
SMILES,IL1B secr inh,TDP1 cell noCPT,HT1080 IDH1KD tx,HT1080NT lethal,TDP1 cell CPT
Oc1ccc(C2=NN(c3ccccc3)C(c3ccc(F)cc3)C2)cc1 (configuration not stated),-98,?,26µM,18µM,?
CC1=CC(C)(C)N(C(=O)CSc2nnc(-c3ccc(C)cc3)o2)c2ccc(C)cc21,–,18µM,–,–,?
CC(=O)NCCNc1nc(-c2cccc(NS(C)(=O)=O)c2)nc2ccccc12,·,–,·,·,?
O=C(N/N=C/c1cc([N+](=O)[O-])ccc1O)C1CCCCC1,–,4.6µM,?,?,5.2µM
CC(=O)Oc1ccc(Cn2c(C)c(C(=O)NCc3ccc4c(c3)OCCO4)sc2=O)cc1,–,16µM,–,–,?
COc1ccccc1N1CCN(C(=O)CN2C(=O)C3CCCCC3C2=O)CC1 (configuration not stated),–,–,–,–,–
COc1ccc(-c2c[n+]3c4n2CCCCC4=C(c2ccc(Br)cc2)C3)cc1,-98,10µM,?,?,6.5µM
Cn1c(=O)c2c(nc(CN3CCC(C(N)=O)CC3)n2Cc2ccccc2F)n(C)c1=O,–,–,–,–,–
Cc1[nH]c2ccc(C(=O)N3CCN(c4cccc(Cl)c4)CC3)cc2c1C,–,6.51µM,7.31µM,?,6.51µM
NC(=O)Oc1cccc(OC(N)=O)c1,–,–,–,–,–
COC(=O)c1ccc(NC(=O)CSc2nc3cccnc3n2C)cc1,–,16.4µM,–,–,?
